# Only some compounds are listed: those with a hit (about 13% of all), similar ones and a draw of the others.
# Pf growth 48h – inhibits P. falciparum growth in the first generation, 48 h. P. falciparum luciferase growth in erythrocytes, 48 h. Potency, µM (top dose mostly 28.7 µM), actives largely listed as inhibitors. actives 5.9% (n = 310,000)
#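 Here the parasites carry a stable luciferase gene and grow inside erythrocytes in Albumax-based RPMI medium with compound for one erythrocytic cycle. Activity is scored as loss of luminescent signal.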
# Pf growth 96h – P. falciparum growth inhibition at 96 hour, primary screen for plastid delayed-death inhibitors | Potency, µM (series often up to 28.7 µM), usual class: inhibitors | P. falciparum luciferase reporter growth, 96 h | AID 504834 | actives 6.9% (n = 320,000)
#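 P. falciparum expressing integrated firefly luciferase, in erythrocytes at 2% hematocrit, 0.05% parasitemia, incubated with compounds 96 h at 37 C, 5% CO2. Growth inhibition read as loss of luminescence; two-generation exposure targets delayed-death apicoplast inhibitors.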
# HCMV antiviral – human cytomegalovirus inhibition; activity change, negative = inhibition, % at 57.5 µM; actives 4.5% (n = 410,000); AID 1259415; HFF cells, HCMV-luciferase reporter, 72 h; hits give low values; in the data active = activity change below about -60%; inconclusive = no clear call, values can overlap the other calls; inactive = above about -39%
#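 Human foreskin fibroblasts infected with luciferase-reporter HCMV at MOI 1 PFU/cell, compounds at two doses. Luciferase measured 72 h post infection; normalized to buffer-only basal and Salinomycin (10uM) controls.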
# HCV inhibitor – blocks hepatitis C virus; Huh7.5.1 HCVcc-Cre infection, luciferase reporter, 44 h; Potency, µM (doses to about 41.8 µM), hits mostly inhibitors; actives 3.4% (n = 340,000); AID 651820
#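 Infectious HCVcc-Cre (~0.5 moi) was added to cells just after compound, with cells seeded 4 h earlier at 1,000 per well. Luciferase activity after 44 h culture reported infection; substrate was incubated 15 min at room temperature before reading.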
# Numbers stand for hits; – = inactive; ? = inconclusive; · = no result shown; [ ] = remark or other dose. Unless noted, calls follow the shape of the dose curve; as a rule, active = well fitted inhibition curve with a large enough effect; inconclusive = small, poorly fitted or top-dose-only effect, or another doubt; inactive = no such curve, though single readings can be large or run the other way.
SMILES,Pf growth 48h,Pf growth 96h,HCMV antiviral,HCV inhibitor
Cc1ccc(C2c3[nH]c4ccccc4c3CCN2C(=O)c2ccccc2Br)cc1 (stereo unspecified),·,·,-77.7,·
CCCCCCCC/C=C\CCCCCCCCN,–,–,·,·
CC(C)Oc1ccc(CNC(=O)C2CCN(C(=O)N3CC(C)Oc4ccccc43)CC2)cc1 (stereo unspecified),·,·,–,·
Cc1cc(SCC(=O)N/N=C/c2ccc(O)c(O)c2O)c(C)cc1Br,13µM,·,–,?
Cc1c(C(=O)NC(=S)Nc2ccccc2N2CCCC2)cccc1[N+](=O)[O-],14.7µM,?,–,3.55µM
CC(C)C(=O)NC(=S)Nc1ccc(S(=O)(=O)NC2CCCCC2)cc1,–,17µM,–,–
COc1ccccc1CNC(=O)CCC1N=C2c3ccccc3N=C(SCC(=O)Nc3ccc(N(C)C)cc3)N2C1=O (stereo unspecified),·,·,–,·
CCOC(=O)c1scc(-c2ccccc2)c1S(=O)(=O)N1CCN(c2ccccc2OC)CC1,·,·,–,·
CCOC(=O)c1cn(CC)c2cc(N3CCN(C)CC3)c(F)cc2c1=O,11.7µM,?,–,–
COc1ccc2c(c1)c1c(c(=O)n(Cc3ccccc3)c(=O)n1Cc1cc(C)ccc1C)n2C,·,·,–,·
CCCCOc1ccc(C(=O)N/C(=C\c2cccc([N+](=O)[O-])c2)C(=O)OCCC)cc1,?,1.7µM,–,–
CC(C)C[C@@H]1COc2cccc(N3CCCCC3)c2S(=O)(=O)N1,·,·,–,·
c1ccc(N2CCN(c3nc(-c4ccccn4)nc4ccccc34)CC2)cc1,1.9µM,2.9µM,-99,3.2µM
O=C(O)CCSc1ncnc2sc(-c3ccccc3)cc12,–,–,?,–
CN1CCN(S(=O)(=O)c2cccc(C(=O)N(Cc3nnc(-c4ccccc4Cl)o3)C3CC3)c2)CC1,?,14.7µM,–,–
CC1(C)Cc2c(sc(NC(=O)/C=C/C(=O)O)c2C#N)CO1,4.1µM,2.9µM,–,–
CC(C)CC(=O)Nc1ccc(C(=O)COc2ccc(-c3nnco3)cc2)cc1,?,2.08µM,–,–
Cc1ccccc1C(=O)N1CCc2c([nH]c3ccccc23)C1C(F)(F)F (stereo unspecified),11.7µM,?,–,–
O=c1c2ccccc2c(C=Nc2ccc(S(=O)(=O)Nc3ncccn3)cc2)c(O)n1-c1cccc(Cl)c1,?,?,–,·
O=C1CCC[C@H]2[C@@H](Cc3ccccc3)[C@H](N(Cc3ccccc3)Cc3ccccc3)CC[C@]23CCCN13,·,·,–,·
COc1ccc(C(=O)CC(=O)C(=O)Nc2ccc(C)cc2Cl)cc1,·,–,–,10µM
CCCn1c(=O)c(C(=O)NCc2ccc(OC)c(OC)c2)c(O)c2ccccc21,?,–,–,14µM
COC(=O)c1ccc(NC(=O)N2CCc3c([nH]c4ccccc34)C2c2ccc(C)cc2)cc1 (stereo unspecified),·,·,–,·
Cc1ccccc1C(=O)NC1CCN(Cc2ccccc2)CC1,–,–,–,–
Cc1c(C(=O)OCC2CCCCC2)[nH]c2c1C(=O)CC(c1ccccc1Cl)C2 (stereo unspecified),·,·,–,·
SMILES,Pf growth 48h,Pf growth 96h,HCMV antiviral,HCV inhibitor
COc1ccc(/C=N/NC(=O)c2nn(-c3ccc(C)c(C)c3)c(=O)c3ccccc23)cc1,13.1µM,?,–,–
CCCCn1nnnc1C(CCc1ccccc1)N1CCC(n2c(=O)[nH]c3ccccc32)CC1 (stereo unspecified),·,·,-101.3,·
Cc1cc(C)nc(NS(=O)(=O)c2ccc(NC(=S)NC(=O)CC(C)C)cc2)n1,–,–,–,–
COc1ccc(S(=O)(=O)N2CCC(C(=O)NC3CC3)CC2)cc1C,?,3.29µM,–,–
Cc1cc(N=Cc2c(O)n(-c3cccc(Cl)c3)c(=O)c3ccccc23)no1,–,–,-60,–
Cc1ccc(S(=O)(=O)c2cn(C)c3cc(N4CCN(C)CC4)c(F)cc3c2=O)c(C)c1,?,–,–,12.6µM
CC[C@](C)(CN(C)C)OC(=O)c1ccccc1,–,?,·,·
FC(F)Oc1ccc(-n2cc(-c3ccc(Cl)cc3)[n+]3c2CCCCC3)cc1,1.5µM,?,–,–
COc1ccc(-n2nc(C(=O)NCC(=O)Nc3cc(Cl)c(OC)cc3OC)c3ccccc3c2=O)cc1,?,–,–,31.6µM
O=C(Cc1ccccc1)NCC(=O)N/N=C/c1ccc([N+](=O)[O-])s1,?,5.2µM,–,?
Cn1c(=O)[nH]c(=O)c2c1nc(Br)n2C/C=N/NC(N)=S,–,–,–,·
CCOc1cc(CNC(=O)c2ccccc2NC(=O)c2nsc3ccccc23)ccc1OC,·,·,-81.6,·
O=C(Nc1cccc(-c2csc(-c3ccccc3)n2)c1)c1cccs1,·,0.329µM,–,10µM
Cc1cccc(-c2nn3c(=O)cc(CN4CCN(C(=O)c5ccccc5Br)CC4)nc3s2)c1,·,·,–,·
CCn1c(=O)c(C(=O)NCc2ccccn2)c(O)c2ccccc21,–,12µM,–,–
CC(C)Cn1c(N)c(C(=O)COC(=O)c2ccc(O)cc2)c(=O)n(C)c1=O,–,–,–,?
Cc1ccc(C)c(NC(=O)Cn2c(SCC(=O)NCc3ccccc3)nc3ccccc32)c1,·,·,–,·
O=C(NC(=O)c1ccc(F)cc1)Nc1nc(-c2cccs2)cc(C(F)(F)F)n1,?,–,–,–[8.37 µM]
COC(=O)C1=C(c2ccc(F)cc2OCc2ccccc2)C[C@@H]2CC[C@H]1N2C(=O)NCCc1ccc(F)cc1,12µM,?,–,?
S=C(NCCNC(=S)Nc1ccccc1Cl)Nc1ccccc1Cl,9.3µM,9.3µM,?,?
COc1cc2nc(NC(=O)c3ccc(S(=O)(=O)N4CCCC4)cc3)sc2cc1OC,·,·,-63,·
CCc1cc(=O)oc2c(CN3CCN(C)CC3)c(O)ccc12,–,–,–,–
O=C(OCc1cn([C@@H]2C[C@H](c3ccccc3)N(Cc3cccs3)C[C@H]2O)nn1)c1ccccc1,·,·,–,·
Cc1cccc(NC(=O)Cn2nc(-c3ccccc3)c3cnc4ccccc4c32)c1,·,·,–,·
Cc1cc(N2CCC(C)CC2)nc2cccc(O)c12,·,12µM,–,?
SMILES,Pf growth 48h,Pf growth 96h,HCMV antiviral,HCV inhibitor
Cc1ccc(N2C(=O)[C@@H]3[C@H](C2=O)C2CCCN2[C@@H]3C(=O)c2ccccc2)cc1 (stereo partly specified),12µM,?,?,?
Cc1ccc(CNC(=O)c2cccc3c2C(=O)c2ccc(N4CCOCC4)cc2S3(=O)=O)cc1,–,–,–,–
Cc1cccc(NC(=O)[C@@H](NC(=O)N2C[C@H]3C[C@@H](C2)c2cccc(=O)n2C3)C(C)C)c1,–,5.2µM,–,–
O=C(CCNC(=O)c1ccc(Cl)cc1)Nc1ncccc1O,–,–,–,–
O=C(NCCN1CCOCC1)c1ccc2c(c1)N(Cc1ccccc1F)C(=O)c1ccccc1S2,?,?,–,?
CCOc1ccccc1C1c2[nH]c3ccccc3c2C[C@H]2C(=O)N(C3CCN(Cc4ccccc4)CC3)CC(=O)N12 (stereo partly specified),0.928µM,0.738µM,?,?
O=C(COc1ccc(F)cc1)Nc1nnc(S(=O)(=O)N2CCc3ccccc32)s1,·,·,–,·
O=C(c1ccccc1)N1CCCCC1CCN1CCCCC1 (stereo unspecified),·,·,–,·

# Bioassay records deposited in PubChem BioAssay by National Center for Advancing Translational Sciences (NCATS).
